Screening results: PubChem BioAssay, National Center for Advancing Translational Sciences (NCATS)
BAZ2B inh = blocks human BAZ2B | Q9UIF8 | AlphaScreen BAZ2B-H3K14Ac peptide displacement | Potency, µM (top dose mostly 114 µM), for the others: at the highest dose activity change, negative = inhibition, actives largely listed as inhibitors | hit rate 4.4% among 360,000; note: % is set by controls: 0 for no effect and ±100 for the full control effect; nearly all actives have a fitted effect of over 60% in size
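Multi-concentration screen (max 110 uM) measuring displacement of acetylated histone H3 peptide from BAZ2B by AlphaScreen, using 50 nM protein, 50 nM peptide and 10 ug/mL streptavidin donor plus Ni-chelate acceptor beads.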
JMJD2A Tudor inh = JMJD2A Tudor domain (human) inhibition; AID 504339; O75164; hit rate 4.4% among 390,000; AlphaScreen JMJD2A-Tudor / H3K4me3 peptide binding; Potency, µM (highest dose often 114 µM), for inactives: at the highest dose activity change, negative = inhibition, hits mostly inhibitors; note: % is set by controls: 0 for no effect and ±100 for the full control effect; nearly all actives have a fitted effect of over 50% in size
G9a inh = inhibitors of human histone lysine methyltransferase G9a. G9a H3K9 monomethylation, AlphaScreen, 2 h. Potency, µM (highest dose often 102 µM), without a hit: top-dose activity, negative = inhibition, actives largely listed as inhibitors. hit rate 8.8% among 350,000. AID 504332; note: % is set by controls: 0 for no effect and ±100 for the full control effect; nearly all actives have a fitted effect of over 75% in size
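Methyltransferase reactions run at room temperature for 2 h (20 nM enzyme, 500 nM biotin-H3K9 peptide, 20 uM SAM) after a 15 min compound preincubation; product detected by AlphaScreen beads and anti-H3K9me1 antibody.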
HP1b chromo inh = inhibitors of HP1-beta chromodomain binding to methylated histone tails; P83916; AlphaScreen HP1-beta / biotin-H3K9me3 peptide binding; Potency, µM (titrated, usually from 114 µM), inactives show at the highest dose activity change, negative = inhibition, actives largely listed as inhibitors; hit rate 0.56% among 390,000; note: nearly all actives have a fitted effect of over 70% in size
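Compound inhibition of the preformed complex between 50 nM HP1-beta and 50 nM biotinylated H3K9me3 peptide was read by AlphaScreen. Buffer was PBS pH 7.4 with 0.01% Tween-20. Incubations ran 30 min at room temperature, with 10 ug/mL donor/acceptor beads.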
Sfp PPTase inh = inhibitors of Bacillus subtilis Sfp phosphopantetheinyl transferase | Q9F4F7 | Potency, µM, for inactives: largest response in the series, negative = inhibition, usual class: inhibitors | Biochemical Sfp PPTase activity, qHTS | hit rate 3.5% among 310,000;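 note: the enzyme is Sfp with the accession as filed and its product quenches rhodamine fluorescence; 0% = enzyme reaction without inhibitor and -100% = no enzyme wells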
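Fluorescence-quenching assay with 15 nM Sfp, 5 uM rhodamine-CoA and 12.5 uM BHQ-2-labelled ybbR peptide in pH 7.6 Hepes/MgCl2 buffer. Enzyme was pre-incubated with compound for 15 min at room temperature. Rate was taken from the 30-min fluorescence change (525/598 nm).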
ALOX12 inh = inhibitors of human 12S-lipoxygenase ALOX12. P18054. Potency, µM (series often up to 108 µM), without a hit: at the highest dose activity change, negative = inhibition, actives largely listed as inhibitors. AID 1671190. purified 12hLO, xylenol orange hydroperoxide absorbance. hit rate 1.1% among 580,000; note: % is set by controls: 0 for no effect and ±100 for the full control effect
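Purified human 12hLO at 150 nM in 25 mM Hepes, 0.01% Triton X-100, pH 7.0, preincubated 15 min at room temperature with compound. Reaction started with 40 uM arachidonic acid, 30 min at room temperature. Hydroperoxide measured by Fe-xylenol orange, 573/405 nm absorbance ratio.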
Numbers without * were called inactive; ? = inconclusive; / = not tested or not shown; [ ] = remark or other dose. In the library only some 8.7% were active in any assay of this set; here they are far more common. Calls come from the whole dose curve; as a rule, active = well fitted curve in the direction sought with a large enough effect; inconclusive = small, poorly fitted or top-dose-only effect, or another doubt; inactive = no such curve, though single readings can be large; an effect the other way counts as inactive or inconclusive. Potency is the fitted concentration of half-maximal effect.

SMILES	BAZ2B inh	JMJD2A Tudor inh	G9a inh	HP1b chromo inh	Sfp PPTase inh	ALOX12 inh
O=C(NC1CCSc2ccccc21)c1cc([N+](=O)[O-])ccc1N1CCOCC1 (stereo unspecified)	-28.7%	-20.7%	56.2µM*	-11.7%	/	-14.0%
Clc1cccc(Cl)c1C=Nc1cccc2ccccc12	/	/	/	/	/	8.4%
COc1ccc(-c2nc(C(C)C)nc3c2CCN(C(=O)c2cccc(OC)c2)CC3)cc1	/	/	/	/	/	-23.2%
CCn1c(SCC(=O)OC)nc2sc3c(c2c1=O)CCC3	50.1µM*	50.1µM*	/	?	5.9%	?
Cc1cnc(C2CCNC2)n1Cc1ccc(F)cc1 (stereo unspecified)	/	/	/	/	/	11.9%
Cn1cnc([N+](=O)[O-])c1Oc1ccc2ccccc2c1	-7.1%	-23.6%	50.1µM*	22.6%	-13.7%	-23.3%
COc1ccccc1N1CCN(CCN2C(=O)CC(=C3c4ccccc4-c4ccccc43)C2=O)CC1	/	31.6µM*	/	-15.4%	/	/
Nc1nc(SCC(=O)c2cc3ccccc3o2)n[nH]1	-38.1%	?	?	?	22.4µM*	?
CC(=O)c1ccc(NC(=O)c2sc3nc(N4CCOCC4)c4c(c3c2N)CCCC4)cc1	-27.6%	4.7%	25.1µM*	29.7%	?	-12.1%
Cn1cccc1CN1CCC[C@]2(N[C@H](c3ccccc3)[C@@H]3C(=O)N(Cc4ccccc4)C(=O)[C@@H]32)C1=O	/	/	/	/	/	10µM*
Cc1cc(=O)n2c(C(=O)Nc3ccc(C(=O)OC(C)C)cc3)c(C(=O)Nc3ccccc3)sc2n1	-20.8%	-18.5%	44.7µM*	62.0%	-20.9%	19.8%
CC(Nc1ccccc1[N+](=O)[O-])c1cccc(S(N)(=O)=O)c1 (stereo unspecified)	/	/	/	/	/	-3.5%
COc1ccc(N2CCN(C(=O)CN(c3cccc(OC)c3)S(=O)(=O)c3ccccc3)CC2)cc1	?	?	8.91µM*	?	3.0%	-4.9%
CC(CN1CCN(C/C=C/c2ccccc2)CC1)c1ccccc1 (stereo unspecified)	?	12.6µM*	-3.3%[0.501 µM]	-8.5%	-11.6%	0.794µM*
COc1ccc(C)cc1/C=C/C(=O)N1CCN(S(=O)(=O)c2cccs2)CC1	/	/	/	/	/	-77.3%
COc1ccc(CNCCc2ccc(Cl)cc2)cc1OCc1ccccc1	56.2µM*	39.8µM*	10µM*	?	-28.7%	/
CCN1CCc2c(sc(NC(=O)c3ccc(S(=O)(=O)N(CC)c4ccccc4)cc3)c2C(N)=O)C1	-24.7%	-27.2%	?	-7.3%	7.5%	?
C/C(=N\NC(=O)c1ccn(C)n1)c1cccc(NC(=O)c2ccncc2)c1	-5.3%	10µM*	18.4%	-4.8%	8.2%	8.8%
COc1ccccc1NC(=O)C1=C(C)Nc2nc(SC)nn2C1c1cccnc1 (stereo unspecified)	/	/	/	/	/	38.9%
CC(C)C[C@H](CO)NC(=O)C[C@@H]1c2nc(NC(=O)c3ccco3)sc2C[C@@H]2[C@](C)(CO)[C@H](O)CC[C@]21C	/	/	/	/	/	7.7%
Cn1c(=O)c2c(ncn2CC(O)c2cccc(F)c2)n(C)c1=O (stereo unspecified)	/	/	/	/	/	-4.6%
COc1ccccc1N1CCN(C(=O)COc2ccc(Cl)cc2Br)CC1	/	-18.1%	-50.8%[59 µM]	32.2%	-19.5%	?
O=C(/C(=C\c1ccc(Cl)cc1Cl)c1nc2ccccc2o1)c1ccccc1	/	/	/	/	/	7.4%
Cc1csc(NC(=O)NC2CC(=O)N(c3cccc(F)c3)C2)n1 (stereo unspecified)	/	/	/	/	/	-2.7%
S=C1SCN(Cc2ccccn2)CN1Cc1ccco1	17.8µM*	6.31µM*	2.24µM*	-31.4%	10µM*	?
CNC(=O)c1cc(-c2ccc(Br)cc2)nc2ccccc12	/	/	/	/	/	-64.6%
Cc1ccc(CSc2nnc(-c3ccncc3)n2C)cc1	?	89.1µM*	-10.3%	46.6%	6.9%	0.0%
CCOC(=O)CN1CC23C=CC(O2)C(C(=O)NC2CCCC2)C3C1=O (stereo unspecified)	25.4%	-5.6%	44.7µM*	44.1%	?	382.7%
